These results are taken from PubChem BioAssay AID588591 (National Center for Advancing Translational Sciences (NCATS), 2011).

In all, about 390,000 compounds went through this assay and about 4,700 (1.2%) were called active. Another 4% or so got no clear call; they are omitted. Shown is part of a subset that was picked to be rich in actives. Values without a mark were called inactive. Calls follow the shape of the dose curve; as a rule, active = well fitted inhibition curve with a large enough effect; inconclusive = small, poorly fitted or top-dose-only effect, or another doubt; inactive = no such curve, though single readings can be large or run the other way.
% is scaled to controls: 0 for no effect and ±100 for the full control effect; potency is read from the fitted curve at half-maximal effect.

Sequence of DNA polymerase eta (Homo sapiens) (Q9Y253 whole entry, looked up): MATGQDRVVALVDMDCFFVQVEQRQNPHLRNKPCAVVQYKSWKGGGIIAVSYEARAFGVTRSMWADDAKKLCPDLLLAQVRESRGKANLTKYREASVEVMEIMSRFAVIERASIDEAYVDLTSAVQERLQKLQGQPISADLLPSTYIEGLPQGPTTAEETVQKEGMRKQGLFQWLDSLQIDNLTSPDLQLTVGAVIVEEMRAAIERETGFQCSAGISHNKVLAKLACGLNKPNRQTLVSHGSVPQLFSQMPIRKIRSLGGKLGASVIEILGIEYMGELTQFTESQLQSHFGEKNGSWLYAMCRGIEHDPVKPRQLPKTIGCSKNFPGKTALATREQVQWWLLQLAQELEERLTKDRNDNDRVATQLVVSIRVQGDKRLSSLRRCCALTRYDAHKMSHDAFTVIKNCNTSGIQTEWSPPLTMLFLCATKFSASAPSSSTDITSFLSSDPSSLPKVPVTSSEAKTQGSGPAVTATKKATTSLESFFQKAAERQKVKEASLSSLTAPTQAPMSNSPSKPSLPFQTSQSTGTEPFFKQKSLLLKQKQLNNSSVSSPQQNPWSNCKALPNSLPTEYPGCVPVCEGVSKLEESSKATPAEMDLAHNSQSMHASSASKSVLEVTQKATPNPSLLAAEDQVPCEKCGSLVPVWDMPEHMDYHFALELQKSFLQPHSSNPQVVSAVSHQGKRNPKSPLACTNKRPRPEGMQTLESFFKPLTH

The test concerns the target DNA polymerase eta (Homo sapiens) (UniProt Q9Y253). In words: qHTS for Inhibitors of Polymerase Eta. The settings on record: recombinant Pol eta, fluorescent DNA replication assay; series mostly up to 114 µM; activity change, negative = inhibition: at the top concentration. The procedure, abridged: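 Pol eta (10 nM) was preincubated with compounds for 15 min at room temperature, after which fluorescent replication substrate (50 nM final) was added to start the reaction. Fluorescence was read kinetically at 0 and 10 min.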
(Quantitative high-throughput screening tests each substance at several concentrations.)
For `CCc1ccc(-n2nnc(-c3nc(-c4ccccc4)no3)c2C)cc1`, the “activity change, negative = inhibition” value is -18.6%. Still for that read-out and setting: the same measure for `COc1ccccc1Nc1c2c(nc3ccc(NC(=O)/C=C/c4cc(OC)c(OC)c(OC)c4)cc13)CCCC2`: -19%. Still for that read-out and setting: with `CCN(CC)CCCC(C)Nc1ccnc2cc(Cl)ccc12` (stereo not drawn) the figure was -3.31% [at 57.1 µM]; with `COc1ccc(C(=O)CSc2c(C(C)C)cnc3c2c(=O)n(C)c(=O)n3C)cc1`, -12.1%. Turning to `CC(=O)c1ccc(S(=O)(=O)N2CCN(C(=O)/C=C/c3ccc4ccccc4n3)CC2)cc1`, the Potency was 39.8 µM (active).

As to `COC(=O)c1ccc(NC(=O)CSc2n[nH]c(-c3ccccc3)n2)cc1`, the “activity change, negative = inhibition” value is -21%. Still for that read-out and setting: the same measure for `O=C1CC(c2nnc(Cc3ccc(Cl)cc3)o2)CN1c1ccccc1` (stereo not drawn): -16.8%; for `O=C(c1ccccc1)c1ccc(OC(=O)N2CCCC2)cc1`: -11.8%; for `COc1ccc(CNC(=O)c2cc3c(-c4ccccc4F)nn(C)c3s2)c(OC)c1`: -15.6%.

For the compound `COc1ccc(OC)c(-c2nc(C(N)=O)c3c(n2)n(-c2ccc4c(c2)OCO4)c(=O)n3C)c1`, the “activity change, negative = inhibition” value was -0.421%. On the same count and under the same terms, the same measure for `O=C(CSc1ccc(/C=N/NC(=O)c2cccc(F)c2)o1)Nc1ccccc1`: -3.64%. Take `COc1ccc(-c2cc(NCc3ccc(F)cc3)n3cnnc3n2)cc1`: the “activity change, negative = inhibition” value is -10.6%. Same read-out and setting: with `COc1ccc(CCNC(=O)CCCn2c(=O)c3ccccc3n(Cc3ccc(C)cc3)c2=O)cc1OC` the figure was -10.4%; with `CC(C)c1ccc(Cn2c(COc3ccccc3)nc3ccccc32)cc1`, -7.81%; with `COc1cccc(Nc2nc3ccccc3c3nncn23)c1`, -17.8%.

In the case of `CCOC(CNC(=O)C1CCN(S(=O)(=O)c2ccc3nc4c(c(C(=O)O)c3c2)CC(C)CC4)CC1)OCC` (stereo not drawn), the Potency is 31.6 µM (active). Consider `COc1ccc(C(=O)Nc2nonc2-c2ccc(OC)c(OC)c2)cc1Cl`, for which the “activity change, negative = inhibition” value is -22.8%. On the same count and under the same terms, with `COCCn1c(CCC(=O)Nc2cc(C)ccc2C)nc2cccnc21` the figure was -13.2%; with `Cc1oc2ccc(O)c(CN3CCCCC3)c2c1C(=O)Nc1cccc(C(F)(F)F)c1`, -20.5%; with `N#Cc1ccc(C2=CC(=O)C[C@H](c3ccc(Cl)cc3)C2)cc1`, -13.2%. Consider `Cc1ccc(S(=O)(=O)NCc2nc3nc(C)cc(C)n3n2)cc1`, for which the “activity change, negative = inhibition” value was -23%. Still for that read-out and setting: with `COc1ccc(OC)c(NC(=O)N[C@H](Cc2ccccc2)C(=O)NN)c1` the figure was -1.79%. Same read-out and setting: with `Cc1nnc(SCC(=O)NCc2cccs2)[nH]c1=O` the figure was -2.58%; with `O=C(O)c1ccc2c(=O)n3c(nc2c1)/C(=C/c1ccc(OC(F)F)cc1OC(F)F)CC3`, -17.6%. Same read-out and setting: the same measure for `Cn1c(=O)c2c(nc(Oc3ccc(C#N)cc3)n2Cc2ccc(Cl)cc2Cl)n(C)c1=O`: -8.3%. Take `Cc1ccc(CN2CCc3nc(N4CCN(C)CC4)ncc3C2)cc1`: the “activity change, negative = inhibition” value was -6.28%. Turning to `COc1ccc(NC(=O)CN2CCCN(Cc3ccccc3)S2(=O)=O)cc1`, the “activity change, negative = inhibition” value was 2.95%. The same measure, in the same setting: with `CCOC(=O)/C=C/c1ccc(C(F)(F)F)cc1S(=O)(=O)NC(C)(C)C` the figure was -25%; with `Cc1nc2ccc(S(=O)(=O)N(CC(=O)Nc3ccc(F)cc3)Cc3ccccc3)cc2s1`, -16.1%; with `CCOC(=O)c1ccc(NC(=O)c2csc3c2CCCCC3)cc1`, -10.6%. With `COC(=O)c1ccc(Cn2c(SCC(=O)N(C)c3ccccc3)nc3ccccc32)cc1`, the “activity change, negative = inhibition” value is -3.59%. As for `Cc1c(C(=O)NC2CCCCC2)oc2ccccc12`, the “activity change, negative = inhibition” value is -2.89%. Still for that read-out and setting: with `CCOC(=O)c1cccc(NC(=O)Cn2cnc3nc4c(cc3c2=O)CCCC4)c1` the figure was -5.34%. `O=C1COc2c1ccc(O)c2O`: the Potency was 22.4 µM (active). On to `CCN(CC)CCOc1ccc2c(c1)C(=NNC(=O)c1ccccn1)c1cc(OCCN(CC)CC)ccc1-2`, for which the Potency was 22.4 µM (active).

As for `CCc1nnc(NC(=O)Cc2cccs2)s1`, the Potency is 35.5 µM (active). As for `CCN(C(=O)c1sc2cc(OC)ccc2c1Cl)c1ccccc1`, the “activity change, negative = inhibition” value was -18.2%. On the same count and under the same terms, the same measure for `CCc1cc2c(cc(C(=O)OC)n2Cc2nc(-c3ccc(C)cc3)oc2C)s1`: 6.26%; for `COc1ccccc1-n1c(SCC(=O)O)nc2sc3c(c2c1=O)CCC3`: -12.3%; for `O=C(CSc1nc(-c2cccc(F)c2)[nH]c1-c1ccccc1)Nc1ccc2c(c1)OCO2`: -6.06%. On to `CCOc1ccccc1/C=c1\sc2nc(-c3ccco3)nn2c1=O`, for which the Potency was 7.94 µM (active). Turning to `CN(C)C(CNC(=O)c1ccc(OCc2cn3ccccc3n2)cc1)c1ccco1` (stereo not drawn), the Potency was 39.8 µM (active). For `CCc1ccccc1NC(=O)Cc1ccc(NC(=O)N2CCCCc3ccccc32)cc1`, the “activity change, negative = inhibition” value is -14.4%.

On to `CCc1ccc2nc3sc(C(=O)Nc4nnc(CC)s4)c(N)c3cc2c1`, for which the Potency is 50.1 µM (active). On the same count and under the same terms, with `COc1ccccc1-n1c(-c2cc(-c3ccco3)[nH]n2)n[nH]c1=S` the figure was 50.1 µM (active).

As to `O=C(CCc1nnc2ccc(NCc3ccco3)nn12)Nc1cc(F)ccc1F`, the Potency is 50.1 µM (active). Take `CCOc1ccc(NC(=O)c2ccc(NC(=O)COC(=O)c3ccc(NC(=O)CC#N)cc3)cc2)cc1`: the Potency is 1.26 µM (active). As to `CCOC(=O)c1cc2c(=O)n3ccccc3nc2n(Cc2ccco2)c1=NC(=O)c1ccc(F)cc1`, the Potency entry was “inactive”. Still for that read-out and setting: with `CC(=O)N(C1=C(Cl)C(=O)c2ccccc2C1=O)c1ccc(C(=O)O)cc1` the figure was 20 µM (active). As for `Cc1cccc(NC(=O)CSc2nc3c(c(=O)[nH]2)CCCC3)c1C`, the “activity change, negative = inhibition” value is 1.98%. Same read-out and setting: with `CCCNC(=O)c1ccc2c(c1)ncn2-c1ccc(C)cc1C` the figure was 8.94%; with `Cc1ccc2nc(COc3ccc(NC(=O)COc4ccccc4F)cc3)cc(=O)n2c1`, -15.3%. On the same count and under the same terms, the same measure for `Cc1oc2c(c1C(=O)Nc1ccc(F)c(F)c1)C1=NCCN1C=N2`: -11.1%; for `Cc1ccc(OCC(=O)Nc2ccccc2C(=O)NC2CC2)cc1C`: 3.79%. Same read-out and setting: the same measure for `CCCn1c2ccccc2c2cnn(CC(=O)N(C)c3ccccc3CC)c(=O)c21`: -7.33%. In the case of `CCN(CC)S(=O)(=O)c1ccc(C(=O)N=c2sc3cccc(OC)c3n2C)cc1`, the “activity change, negative = inhibition” value is -7.47%. As to `CCCN1CN=C(NS(=O)(=O)c2ccc(NC(C)=O)cc2)NC1`, the “activity change, negative = inhibition” value is -13.5%. Still for that read-out and setting: the same measure for `Cc1ccccc1CNC(=O)CSc1nnc(C)c2c(C)n(-c3ccccc3)nc12`: -14%; for `CCOc1ccc(-c2cc3nc(C4CCN(C(=O)OC(C)(C)C)CC4)c(C(=O)Nc4ccc(C(=O)OC)cc4)cn3n2)cc1`: -17.3%; for `Cc1cccc(NC(=O)NC2(C)CCS(=O)(=O)C2)c1` (stereo not drawn): -8.75%. On to `COC(=O)c1cccc(NC(=O)CSc2nc(C)cc(=O)[nH]2)c1`, for which the Potency was 20 µM (active). As for `CCOC(=O)C[C@H]1c2ccc(C(F)(F)F)cc2S(=O)(=O)N1c1ccccc1`, the “activity change, negative = inhibition” value is -11%. Still for that read-out and setting: the same measure for `O=C(CSc1oc(-c2ccco2)nc1S(=O)(=O)c1ccc(Cl)cc1)c1ccccc1`: -11%. Consider `CC(=O)c1cc(C#N)c(SCC(=O)Nc2nccs2)nc1C`, for which the “activity change, negative = inhibition” value was -3.13%. Still for that read-out and setting: with `Cc1cccc(NC(=O)CSc2nc3c(oc4ccccc43)c(=O)n2-c2ccc(F)cc2)c1` the figure was -18.2%. The same measure, in the same setting: with `COc1ccc(-c2nn3c(=O)cc(CN4CCN(C(=O)c5ccc(OC)c(OC)c5)CC4)nc3s2)cc1` the figure was -13.7%. For the compound `COc1ccc(CCOC2OC(CO)C(OC(=O)/C=C/c3ccc(O)c(OC)c3)C(O[C@H]3O[C@@H](C)[C@H](O)[C@@H](O)[C@H]3O)C2O)cc1O` (stereo partly drawn), the “activity change, negative = inhibition” value is 3.88%. Same read-out and setting: with `COc1ccc(Cn2ccnc2SCC(=O)Nc2ccc3c(c2)OCO3)cc1` the figure was -9.75%; with `Cc1cccc(NC(=O)CSCC(=O)Nc2nnc(C3CC3)s2)c1`, -5.45%. Still for that read-out and setting: with `C[C@@H]1O[C@@H](OC[C@H]2O[C@@H](Oc3c(-c4ccc(O)cc4)oc4cc(O)cc(O)c4c3=O)[C@H](O)[C@@H](O)[C@@H]2O)[C@H](O)[C@H](O)[C@H]1O` the figure was -18.3%; with `Cc1ccc(S(=O)(=O)N2CCOCC2)cc1NC(=O)c1ccncc1`, -10.2%; with `O=C(O)C1=C[C@H](c2cccs2)C[C@H](OCCCCO)O1`, 12.9%. The same measure, in the same setting: the same measure for `Cc1ccc(Cl)cc1NC(=O)C(C)n1nnc2sc(-c3ccccc3)cc2c1=O` (stereo not drawn): -17.2%.

For the compound `COc1ccccc1CNC(=O)CCCCn1c(=O)c2ccccc2n(CC(=O)Nc2cc(Cl)ccc2C)c1=O`, the “activity change, negative = inhibition” value is 8.51%.

Turning to `Cc1ccc(NC(=O)CSc2nnc3[nH]c(=O)cc(C)n23)cc1Cl`, the “activity change, negative = inhibition” value was 16.8%. Still for that read-out and setting: with `Cc1ccc(-n2c(=O)c3cccnc3n2CC(=O)NCc2ccc(F)cc2)cc1C` the figure was -22.2%.

For the compound `CC(c1nnc(SCC(=O)Nc2sccc2C#N)n1-c1ccc(Cl)cc1)N(C)C` (stereo not drawn), the “activity change, negative = inhibition” value is 8.96%. Same read-out and setting: the same measure for `O=S(=O)(Nc1ccc2[nH]ncc2c1)c1ccccc1Cl`: -4.53%.

Regarding `Cc1cc(/C=N/Nc2ccc([N+](=O)[O-])cn2)c(C)n1-c1cccc(C(=O)O)c1`, the Potency was 22.4 µM (active). Regarding `COc1ccccc1CNC(=O)C(=O)NCC(c1cccs1)S(=O)(=O)c1cccs1` (stereo not drawn), the “activity change, negative = inhibition” value is -12.4%. Same read-out and setting: with `COc1ccc(CC(=O)Nc2sc(Cc3ccccc3)c(C)c2C(N)=O)cc1` the figure was -6.32%. `CC(C)C(=O)Nc1nc2c(s1)CC(C(C)(C)C)CC2` (stereo not drawn): the “activity change, negative = inhibition” value was -18.3%. For the compound `COCCNC(=O)Nc1ccc2nc(-c3ccco3)c(-c3ccco3)nc2c1`, the Potency is 2.82 µM (active). As for `NS(=O)(=O)c1ccc2nc(NC(=O)COc3ccccc3)sc2c1`, the “activity change, negative = inhibition” value was 5.57%. Turning to `Cc1cccc(N2CCN(c3ccc(C(=O)O)cc3NC(=O)c3ccccc3F)CC2C)c1` (stereo not drawn), the “activity change, negative = inhibition” value was -3.62%. As for `CCC(CC)c1nn2cc(-c3ccccc3)nc2s1`, the “activity change, negative = inhibition” value is -11.7%. Regarding `Cc1c(C(=O)Nc2ccccn2)oc2ccc(Br)cc12`, the Potency is 39.8 µM (active). Still for that read-out and setting: with `O=C(O)c1cc(S(=O)(=O)Nc2ccc3cn[nH]c3c2)ccc1Br` the figure was 50.1 µM (active). In the case of `O=C(CCc1nc2sc3c(c2c(=O)[nH]1)CCCC3)NCC(=O)Nc1ccccc1Br`, the Potency was 8.91 µM (active).

`Cc1ccc2c(c1)-c1c(cnn1CC(=O)Nc1ccccc1C#N)CO2`: the “activity change, negative = inhibition” value is -20.4%. Same read-out and setting: the same measure for `CCOc1ccc(NC(=O)c2ccc(CSc3nnnn3C)cc2)cc1`: -16.2%; for `Cc1csc2nc(COc3ccc(NC(=O)COc4ccccc4)cc3)cc(=O)n12`: -12.8%; for `COc1ccc(CCNc2nc3c(-c4cccc(F)c4)nnn3c3ccccc23)cc1OC`: -6.17%. On the same count and under the same terms, with `COCCCNc1nc2c(-c3cccc(C(F)(F)F)c3)nnn2c2ccccc12` the figure was -9.1%. With `COc1ccc(Cn2ccc3nc(C)c(C(=O)Nc4ccc(C)c(F)c4)cc3c2=O)cc1`, the “activity change, negative = inhibition” value was -17.6%. Same read-out and setting: with `CCOc1ccccc1CNC(=O)C1CCCN(S(=O)(=O)c2ccc3c(ccn3C)c2)C1` (stereo not drawn) the figure was -23.1%.

For the compound `O=C(COC(=O)c1ccc(F)cc1F)Nc1ncccn1`, the Potency is 22.4 µM (active). For `O=C(O)c1cccc(N=NN2CCCCCC2)c1`, the “activity change, negative = inhibition” value was -6.41%.
